# Laboratory results taken from PubChem BioAssay (NCATS).
# Results filed as inconclusive are left out. Entries that show only a call come without a potency. Active and inactive are the calls of the source. Calls come from the whole dose curve; as a rule, active = well fitted inhibition curve with a large enough effect; inconclusive = small, poorly fitted or top-dose-only effect; inactive = flat fitted curve, though single readings scatter.
# Test: BET inhibitor-based combinations targeting novel dependencies in MECOM-rearranged (r) AML: AML-194 cell line (AID 2202237; note: nearly all actives have a fitted effect of over 40% in size)
# Settings: AML-194 (MECOM-r AML) viability, CellTiter-Glo, 48 h; series mostly up to 46 µM
# How it was run: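 Luminescent ATP readout (CellTiter-Glo) after 48 hr drug exposure gives viability. Curves span 11 concentrations and are normalized to DMSO and empty wells. Activity is reported as area under the curve and its Z-transform within each cell line.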
# Potency is the fitted concentration of half-maximal effect.
row,SMILES,Potency
1,CC(C)C[C@H](NC(=O)CNC(=O)c1cc(Cl)ccc1Cl)B(O)O,0.332 µM (active)
2,C=C(C)[C@@H]1CC[C@]2(C)CC[C@]3(C)[C@H](CC[C@@H]4[C@@]5(C)CC[C@H](O)C(C)(C)[C@H]5CC[C@]43C)[C@@H]12,inactive
3,Cc1ccc(S(=O)(=O)Nc2nc3ccccc3nc2Nc2ccc3nsnc3c2)cc1,inactive
4,Cc1ccc2c(=O)c3cccc(CC(=O)O)c3oc2c1C,inactive
5,C/C=C/C(=O)N(CC)c1ccccc1C,inactive
